Compound activity (PubChem BioAssay)
Only some compounds are listed: those with a hit (about 4% of all), similar ones and a draw of the others.
TRHR PAM: TRH receptor (human) allosteric enhancement; P34981; TRHR cells, fluo-8 calcium fluorescence, EC20 TRH enhancement; enhancement, % at 2 µM; actives 0.66% (n = 360,000); in the data active = enhancement above about 30%
Target sequence (P34981 whole entry, looked up): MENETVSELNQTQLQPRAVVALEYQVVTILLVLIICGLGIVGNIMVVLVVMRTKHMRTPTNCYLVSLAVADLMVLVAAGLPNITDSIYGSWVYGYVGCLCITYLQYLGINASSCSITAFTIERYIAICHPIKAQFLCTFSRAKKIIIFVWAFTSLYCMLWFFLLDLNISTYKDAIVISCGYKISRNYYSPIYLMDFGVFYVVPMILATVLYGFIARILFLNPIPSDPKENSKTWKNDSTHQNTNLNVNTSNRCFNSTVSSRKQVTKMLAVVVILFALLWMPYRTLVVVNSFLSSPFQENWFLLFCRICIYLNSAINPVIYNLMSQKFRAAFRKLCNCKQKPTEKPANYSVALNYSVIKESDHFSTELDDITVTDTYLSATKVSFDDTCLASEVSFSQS
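Enhancer read-out: after compound pinning and an initial kinetic agonist-mode read, an EC20 of TRH (10 nM final) was injected and fluo-8 calcium signal (Ex 480/Em 530) followed at 1 s/cycle for 100 cycles in TRHR-expressing cells.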
GRP78 ERSR act: ER stress response induction in glioma; U87-MG GRP78 promoter luciferase reporter, 16 h; Potency, µM, usual class: activators; actives 0.02% (n = 420,000); AID 602332; active = well fitted activation curve with a large enough effect; inconclusive = small, poorly fitted or top-dose-only effect; inactive = no such curve, though single readings can be large or run the other way; also: series mostly up to about 76 µM; nearly all actives have a fitted effect of over 35% in size
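Stably transfected U87-MG glioma cells carrying a GRP78-based luciferase sensor; 16 h compound incubation. Luminescence end-point read 10 min after Bright-Glo addition at room temperature.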
D1 ag: human D1 receptor agonism; HEK293 T-REx D1 cells, calcium flux, agonist mode; activation, % at 2 µM; actives 1% (n = 360,000)
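Inducible HEK293 T-REx D1 cells, force-coupled to calcium signalling, were plated at 4000 cells/well with tetracycline and held overnight at 30 C. After no-wash calcium dye loading, compound-evoked calcium rise over 180 s flagged agonists.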
TRHR agonist: TRH receptor (human) agonism; P34981; TRHR cells, calcium flux fluo-8, FDSS agonist mode; activation, % at 2 µM; actives 0.18% (n = 360,000)
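TRHR-expressing cells loaded with fluo-8 calcium dye; 23 nL library compound pin-transferred, kinetic FDSS fluorescence (Ex 480/Em 530) recorded about 180 s for agonist-induced calcium release, before a 10 nM TRH EC20 addition for potentiator mode.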
D1 potentiator: human D1 dopamine receptor positive modulation; HEK293 TREx D1 cells, calcium flux, dopamine EC20 potentiation; P21728; potentiation, % at 10 µM; actives 0.036% (n = 360,000); in the data active = potentiation above about 30%
D1 antagonist: antagonists of human D1 dopamine receptor; P21728; actives 3.2% (n = 360,000); activity change, negative = inhibition, % at 10 µM; HEK293 TREx D1 cells, calcium flux, dopamine EC80; hits give low values; in the data active = activity change below about -30%
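Tetracycline-induced HEK293 Trex D1 cells, force-coupled to calcium, dye-loaded; compounds added and read 180 s, then EC80 dopamine added and calcium flux tracked kinetically another 180 s.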
Large screens that a line does not name were inactive. Rule as the data show it, unless noted: active = activation above about 30%; inactive = the rest.

CC(=O)OCC1=C(C(=O)O)N2C(=O)C(NC(=O)c3ccc(COc4ccc(Cl)cc4)o3)C2SC1 (configuration not stated)	none
COc1ccccc1CN1C[C@@H]2C[C@@H](c3ccc4nsnc4c3)N3CCC[C@@]23C1=O	D1 antagonist -72
CC(C)CNS(=O)(=O)c1ccc(N2CCCCS2(=O)=O)cc1	D1 antagonist -44
COc1ccc(CN([C@H](C)CO)S(=O)(=O)N(Cc2ccccc2)[C@H](CO)C(C)C)cc1	none
C/C(Nc1ccc(Cl)cc1)=C1/CCOC1=O	none (no result: TRHR PAM, D1 ag, TRHR agonist, D1 potentiator, D1 antagonist)
COC(=O)c1ccc(/C=C/C(=O)c2ccc(OC)cc2)cc1	D1 antagonist -37.8
COc1ccc(CN(C(=O)c2ccc(-c3ccccc3)[nH]2)C(C(=O)NC(C)(C)C)c2ccncc2)cc1 (configuration not stated)	none
COc1ccc(NC(=S)NCCc2c[nH]c3ccccc23)c(OC)c1	D1 antagonist -36
CC(NC(=O)CCNC(=O)c1ccco1)c1ccccc1 (configuration not stated)	D1 antagonist -42
O=C(NCC1CCCO1)c1ccc2c(=O)n(-c3ccc(F)cc3)c(=S)[nH]c2c1 (configuration not stated)	none
COc1ccc(Cn2c(CCC(=O)Nc3cc(OC)c(OC)c(OC)c3)nc3cccnc32)cc1	D1 antagonist -47
CN1CCc2c(sc3c2C(=O)NC(c2ccc(OC(=O)c4ccc(Cl)cc4)cc2)N3)C1 (configuration not stated)	D1 ag 144.8, TRHR agonist 71.0
COCC(=O)N1CCCC(C(=O)c2ccc(-c3ccccc3)cc2)C1 (configuration not stated)	none
N#CCc1nc2ccc(S(=O)(=O)N3CCOCC3)cc2s1	D1 ag 39, TRHR agonist 35
Nc1nonc1-n1nnc(C(=O)N/N=C/c2ccncc2)c1CSc1ccccc1	D1 antagonist -47.3
COc1ccc(CCNC(=O)CCCn2c(=O)c3ccccc3n(Cc3ccccc3C)c2=O)cc1OC	D1 antagonist -33
Cc1cc(Br)cc(Cl)c1OCC(=O)NC(=O)NCc1ccccc1	none
O=C(COc1ccc([N+](=O)[O-])cc1)NC(=O)NC1CCS(=O)(=O)C1 (configuration not stated)	D1 antagonist -45
COc1ccc(CCC(C)NCCc2ccc(Cl)cc2Cl)cc1 (configuration not stated)	D1 ag 50.9
Cc1cc(C)n2c(SCC(C)C)nnc2n1	TRHR PAM 33.2
CC(=O)c1ccc(N2CCN(C(=O)Nc3ccc(F)cc3)CC2)cc1	none (no result: GRP78 ERSR act)
CCNC(=S)N(CCc1c(C)[nH]c2ccc(F)cc12)Cc1cccnc1	none
COCC(=O)N(Cc1cc2cc(C)ccc2[nH]c1=O)c1cccc(C)c1C	none
CCn1cc(C(=O)O)c(=O)c2cc(S(=O)(=O)N(C)C)ccc21	D1 antagonist -37
Cc1nc(C(=O)NCCO)cc2c1[nH]c1ccccc12	none
Cc1ccccc1OCC(=O)NCCNC(=O)c1cccnc1	none (no result: D1 potentiator)
O=C(/C=C/c1ccc2c(c1)OCO2)NCCSCc1cccc(Cl)c1	D1 antagonist -31.5
Oc1ccc(N=Nc2ccc3c(c2)OCCO3)c2ncccc12	D1 ag 41
CC(C)N(C(=O)CSc1nc2c([nH]1)c(=O)n(C)c(=O)n2C)c1ccccc1	none
COc1ccc(C(=O)Nc2cc(C)nn2-c2ccc(F)cc2)cc1	none
COC(=O)c1cc2n(n1)CCN(Cc1ccc(C)cc1)C2=O	none
CC(NC(=O)Nc1ccccc1)C(c1cccs1)N1CCN(C)CC1 (configuration not stated)	none
COc1ccc(C(c2c(NC(C)=O)sc3c2CCCC3)N2CCN(CCO)CC2)cc1OC (configuration not stated)	none
O=C(OCC(=O)N1CCN(c2ccccc2)CC1)c1ccccc1[N+](=O)[O-]	D1 antagonist -36
Cc1cc(Cl)ccc1OCCCC(=O)NC1CCN(C)CC1	D1 antagonist -42
O=c1c2c([N+](=O)[O-])cc([N+](=O)[O-])cc2sn1Cc1ccccc1	D1 ag 51.2
O=C(CCNC(=O)c1ccccc1)OCN1C(=O)c2ccccc2C1=O	none
COc1ccc(/C=N\NC(=O)CC(=O)Nc2cccc(Cl)c2)cc1OC	D1 antagonist -51
O=C(NN=C1CCCC1)NC1CCCCC1	none
O=C(Nc1ccccc1N1CCN(C(=O)c2ccccc2)CC1)c1ccccc1Cl	D1 antagonist -45
O=C(NC1CCCCC1)[C@H](O)[C@@H](O)C(=O)NC1CCCCC1	none
Cc1ccc(NC(=O)C(Cc2c[nH]c3ccccc23)NC(=O)OC(C)(C)C)c(C)c1 (configuration not stated)	D1 antagonist -35.0
CCCn1c(CN(C)Cc2ccccc2)nc2c1c(=O)n(C)c(=O)n2C	D1 antagonist -43
COc1ccc(NC(=O)CSc2nc(-c3ccc(OC)cc3)cc(=O)[nH]2)cc1	D1 ag 57
O=C(O)c1cccc(Nc2ccc([N+](=O)[O-])cn2)c1	D1 antagonist -35
CCS(=O)(=O)N1CCCC(C(=O)NCC2CCCO2)C1 (configuration not stated)	none
COCCn1nnnc1C(c1cccc(C(F)(F)F)c1)N1CCOCC1 (configuration not stated)	D1 antagonist -42.3
Cc1cc(/C=C(\C#N)C(=O)NCC2CCCO2)c(C)n1-c1ccc(Cl)cc1 (configuration not stated)	D1 antagonist -35.0
CSc1ccc(/C=C/c2nc3ccccc3n2S(=O)(=O)c2cccc(Cl)c2)cc1	none
CCOc1ccc(S(=O)(=O)Nc2cccnc2)cc1	none
NC(=O)C1CCN(C(=O)c2ccc3ccccc3c2)CC1	none
COc1ccccc1Nc1nn2c(=O)c3ccc(C(=O)NCc4ccc(F)cc4)cc3nc2s1	none
Cc1nc(-n2nc(C)c(Cc3ccc4c(c3)OCO4)c2C)sc1C(=O)Nc1cccc(Cl)c1	none
O=C(COC(=O)CCc1nc2ccccc2s1)Nc1cccc(S(=O)(=O)N2CCOCC2)c1	D1 antagonist -44
COc1ccc(OCC(=O)OCC(=O)NC2CC2)cc1	none
O=C(NCCCN1CCN(c2ccccc2F)CC1)C1CCCN(S(=O)(=O)c2cnc[nH]2)C1 (configuration not stated)	D1 antagonist -53.0
CC(=O)c1c(C(C)=O)c(C)n(NC(=O)c2ccccc2Cl)c1C	D1 antagonist -49
CN(CC(=O)N1CCCC1)S(=O)(=O)c1ccc(Cl)cc1	TRHR PAM 30
CCOc1ccc(NC(=O)c2cnn(-c3ccc(C)c(Cl)c3)c2C2CCNCC2)cc1	none
Cc1ccccc1NC(=O)Cn1c(=O)n(Cc2ccc3c(c2)OCO3)c(=O)c2ccc(C(=O)NC3CCCCC3)cc21	none
CCOC(=O)c1cc2c(ccn2C)n1CC(=O)Nc1ccc(F)cc1	none
